# Screening data deposited in PubChem BioAssay by National Center for Advancing Translational Sciences (NCATS).
# In the library only some 0.59% were active in any assay of this set; here they are far more common.
# Vif-A3F inh: Vif-A3F binding inhibition | HeLa A3F-eYFP + Vif (tagged APOBEC3F with the HIV-1 protein that degrades it), YFP fluorescence increase | Potency, µM (titrated, usually from 46.1 µM) | 390,000 tested, 0.2% active | AID 602313; also: nearly all actives have a fitted effect of over 65% in size
#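 HeLa cells stably expressing Vif plus C-terminally eYFP-tagged A3F were seeded, incubated overnight at 37 deg C, dosed with compound, incubated overnight again at 37 deg C. Yellow fluorescence (Ex 488/Em 500-530) reported blocked Vif-mediated A3F-eYFP degradation.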
# PINK1 modulator: changes PINK1 expression; PINK1 immunofluorescence, high-content cytometry, 24 h; Potency, µM (doses to about 76.6 µM), most hits filed as activators; 410,000 tested, 0.2% active; active = well fitted activation curve with a large enough effect; inconclusive = small, poorly fitted or top-dose-only effect; cell line not stated here; also: nearly all actives have a fitted effect of over 65% in size
#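 Stable cell line treated 24 h with compounds at 5 concentrations (CCCP controls), then fixed and immunostained for PINK1 plus nuclear and cell stains; PINK1 immunofluorescence quantified by laser-scanning microplate cytometry.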
# mIDH1 inhibitor: human IDH1 R132H inhibition; Potency, µM (series often up to 76.6 µM), hits mostly inhibitors; O75874; 390,000 tested, 0.093% active; IDH1-R132H enzyme, NADPH consumption, diaphorase/resazurin fluorescence; also: nearly all actives have a fitted effect of over 65% in size
# Target sequence (O75874 whole entry R132H, stated change not applied): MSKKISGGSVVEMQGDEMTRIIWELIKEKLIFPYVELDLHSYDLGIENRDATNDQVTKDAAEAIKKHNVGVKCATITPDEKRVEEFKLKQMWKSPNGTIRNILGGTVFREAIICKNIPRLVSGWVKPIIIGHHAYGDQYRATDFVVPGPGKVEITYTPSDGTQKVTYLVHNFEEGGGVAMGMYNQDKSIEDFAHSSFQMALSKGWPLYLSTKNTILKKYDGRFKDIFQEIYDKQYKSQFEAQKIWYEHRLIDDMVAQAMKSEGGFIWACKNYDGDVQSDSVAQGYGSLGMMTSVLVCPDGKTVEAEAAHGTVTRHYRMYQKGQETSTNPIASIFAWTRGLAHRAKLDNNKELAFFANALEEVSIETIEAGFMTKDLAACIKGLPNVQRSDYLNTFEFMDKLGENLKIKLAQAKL
#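 IDH1-R132H (0.5 ug/mL) preincubated 30 min with compound, then NADPH (0.016 mM) and alpha-KG (2 mM) added; 80 min at RT, pH 7.5. Remaining NADPH coupled via diaphorase/resazurin to fluorescence (540/590 nm); concentration-response curves normalized to no-enzyme control.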
# Vif-APOBEC3G blk: inhibitors of Vif-APOBEC3G interaction; 410,000 tested, 0.076% active; HeLa A3G-eYFP + Vif (tagged APOBEC3G with the HIV-1 protein that degrades it), YFP fluorescence, overnight; Potency, µM (doses to about 46.1 µM), actives largely listed as inhibitors; AID 602310; Q9HC16; also: nearly all actives have a fitted effect of over 60% in size
#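 HeLa cells stably expressing Vif and C-terminally eYFP-tagged A3G, seeded overnight at 37 deg C, then exposed to compound by pintool overnight at 37 deg C. Rise in yellow fluorescence (Ex 488/Em 500-530, Acumen) marks blocked Vif-driven A3G degradation.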
# LDHA block: LDHA (human) enzyme inhibition; P00338; purified LDHA, NADH/diaphorase-resazurin fluorescence; active compounds read low; 480,000 tested, 0.15% active; activity change, % (values are at about 110 or 230 µM); in the data active = activity change below about -30%; inconclusive = mostly about -25% to -30%
#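 Resorufin fluorescence (ex540/em590), read at 0 and 20 min after diaphorase/resazurin addition, reports the NADH left after a 5 min room-temperature reaction of 2 nM human LDH5 with 0.06 mM NADH and 0.2 mM pyruvate.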
# PTHR1 agonist: PTHR1 (human) receptor agonism | Q03431 | Potency, µM (series often up to 115 µM), most hits filed as activators | HEK293 GP2 PTHR1 cells, GloSensor cAMP luminescence, 1 h | 410,000 tested, 0.075% active; also: nearly all actives have a fitted effect of over 55% in size
#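 HEK-293-derived GP2 cells expressing PTHR1 and a GloSensor cAMP reporter, 3,000/well, plated overnight, given luciferin plus IBMX (each 0.5 mM as added) for 1 h at 37 °C, then compound for 1 h at 37 °C. Luminescence was read after 15 min at room temperature.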
# Numbers stand for hits; i = inactive; ? = inconclusive; nt = not tested or not shown. Unless noted, calls follow the shape of the dose curve; as a rule, active = well fitted curve in the direction sought with a large enough effect; inconclusive = small, poorly fitted or top-dose-only effect, or another doubt; inactive = no such curve, though single readings can be large; an effect the other way counts as inactive or inconclusive.
SMILES,Vif-A3F inh,PINK1 modulator,mIDH1 inhibitor,Vif-APOBEC3G blk,LDHA block,PTHR1 agonist
O=C(Nc1ccccc1)c1cccc(C(F)(F)F)c1,i,i,i,i,i,i
Cc1onc(-c2c(F)cccc2Cl)c1C(=O)Nc1nnc(C(C)C)s1,nt,nt,nt,nt,i,nt
COc1ccccc1CC(=O)Nc1ccc([N+](=O)[O-])cc1O,i,40µM,i,i,i,i
O=C(CN1CCCC1c1ccccc1)Nc1ccc(F)cc1 (stereo not drawn),nt,nt,nt,nt,i,nt
O=S(=O)(c1ccc(NC(=S)N/N=C/c2ccc(O)c(O)c2)cc1)N1CCOCC1,i,i,i,i,i,i
COC(=O)c1c(N)c(C#N)c2n1CCCCC2,i,8.9µM,i,i,i,i
CCOC(=O)C(CC)Oc1ccc2c(=O)c(Oc3ccccc3Br)coc2c1 (stereo not drawn),nt,nt,nt,nt,-31,nt
COc1cccc(N(C(=O)c2cnccn2)C(C(=O)NC2CCCCC2)c2ccc(Cl)cc2)c1 (stereo not drawn),i,i,i,i,i,i
Cc1ccc(O)c(NC(=O)c2cc(-c3ccccc3O)no2)c1,11.2µM,i,i,?,i,i
CCn1cc(C(=O)O)c(=O)c2cc(F)c(N3CCN(S(=O)(=O)c4ccc(NC(=O)OC)cc4)CC3)cc21,i,32µM,i,i,i,i
COc1ccc(OC)c(-c2nnc3n2N=C(c2ccc(OC)c(OC)c2)CS3)c1,i,i,nt,?,i,i
O=C(Cn1c(C(=O)N2CCc3ccccc3C2)cc2sccc21)c1ccccc1,i,i,i,i,i,22.4µM
Cc1nc2nc3ccn(CCN4CCOCC4)c(=O)c3c(-c3ccccc3)n2n1,nt,nt,nt,nt,i,nt
O=c1[nH]c(=O)n(Cc2ccco2)c2c1C(C(F)(F)F)(C(F)(F)F)N=C(c1ccccc1)N2,nt,nt,nt,nt,i,nt
CC(C)N(C)S(=O)(=O)N(C)CC1COc2ccccc2O1 (stereo not drawn),nt,nt,nt,nt,-32.4,nt
Cn1nc(C(C)(C)C)cc1-c1nn2c(-c3ccco3)nnc2s1,nt,nt,nt,nt,i,nt
O=C(CN(Cc1ccccc1)Cc1ccccc1)OCC(=O)c1ccccc1,nt,nt,nt,nt,i,nt
Cc1ccc(C(=O)NC(NC(=S)Nc2ccc(S(N)(=O)=O)cc2)C(Cl)(Cl)Cl)cc1 (stereo not drawn),i,?,i,i,-34.5,i
CC(C)n1ncc2cc(NC(=O)c3ccc(Cl)c(S(=O)(=O)N4CCCCC4)c3)cnc21,nt,nt,nt,nt,i,nt
Cc1cc(C)cc(NC(=S)NC(=O)C2CC2)c1,13µM,i,i,i,i,i
C=CCNc1nc(-c2ccc(S(=O)(=O)N3CCOCC3)cc2)cs1,nt,nt,nt,nt,i,nt
N#Cc1nc(-c2ccco2)oc1N1CCC(C(=O)Nc2ccccc2N2CCCC2=O)CC1,nt,nt,nt,nt,i,nt
O=C1/C(=C/c2c[nH]c3ccccc23)CCC/C1=C\c1c[nH]c2ccccc12,22.4µM,i,i,?,i,i
O=[N+]([O-])c1c(Nc2ccccc2)cc(Cl)c2nonc12,nt,nt,nt,nt,i,nt
COc1ccc(NC(=O)c2cnn(-c3ccc(F)cc3F)c2C2CCN(C(=O)OC(C)(C)C)CC2)cc1Cl,i,i,i,i,i,i
SMILES,Vif-A3F inh,PINK1 modulator,mIDH1 inhibitor,Vif-APOBEC3G blk,LDHA block,PTHR1 agonist
Cc1cc([N+](=O)[O-])cc2c1-c1ncccc1C2=Nc1ccccc1,i,i,i,i,i,i
CCC(/C=C1\Sc2ccc(OC)cc2N1CC)=C\c1sc2ccc(OC)cc2[n+]1CCCS(=O)(=O)[O-],i,i,i,i,i,i
COc1nc(-c2ccc(Cl)cc2)ccc1-c1noc(-c2ccco2)n1,i,i,i,i,-37,i
COc1cccc(N2C(=O)CSC23C(=O)N(Cc2ccccc2)c2ccccc23)c1 (stereo not drawn),i,i,i,i,i,i
CC1=Nc2ccc(C)cc2/C1=C/c1c(N)n2oc(C)cc2nc1=O,11µM,?,i,?,i,i
CNC(=O)CCNC(=O)Cn1c(-c2ccccc2)cc2ccccc21,nt,nt,nt,nt,i,nt
CCN(CC)c1ccc2cc(-c3nc(-c4ccc(OC)cc4)cs3)c(=O)oc2c1,i,?,i,i,i,i
COc1ccc(C(=O)OCCN2C(=O)c3ccccc3C2=O)cc1,i,11.2µM,i,i,i,i
CCOC(=O)C1=C(C)NC(=O)CC1C(=O)Nc1cc(Cl)cc(Cl)c1 (stereo not drawn),nt,nt,nt,nt,-61,nt
CCc1ccc(N(C(=O)Cc2cccs2)C(C(=O)NC2CCCCC2)c2cn(C)nc2C)cc1 (stereo not drawn),i,nt,i,i,i,i
C[n+]1c2n(c3ccccc31)N=C(c1ccccc1)CS2,i,?,i,i,i,i
CC[n+]1c(C=C2C=C(C)OC(C)=C2)sc2ccccc21,?,22.4µM,i,5.62µM,i,i
CN(C)c1ccc(/C=C/C(=O)c2ccc(O)cc2)cc1,7.9µM,i,i,?,i,i
O=C(CSc1ccncc1)Nc1ccc2ccccc2c1,i,i,i,i,i,i
CC(C)(C)OC(=O)N1CCC(c2cc(=O)n3[nH]cc(C(=O)NC4CCCC4)c3n2)CC1,i,i,i,i,i,i
CCCCn1nc(C)c2c(C(F)(F)F)cc(-c3ccc(Br)cc3)nc21,nt,nt,nt,nt,i,nt
Cc1ccc(NC(=S)NC(NC(=O)c2ccccc2)C(Cl)(Cl)Cl)c(C)c1 (stereo not drawn),i,39.8µM,i,i,i,i
CSc1ccc(/C=N/NC(=O)c2ccc(C)c(C)c2)cc1,i,i,i,i,-48.4,i
Cc1ccc(NC(=O)CSc2nnc(C)c(=O)n2N)c(C)c1,i,i,i,i,-37,i
CSc1ccc(C(C)NC(=O)c2cccc(F)c2)cc1 (stereo not drawn),nt,nt,nt,nt,i,nt
O=[N+]([O-])c1ccc(NNC(=S)Nc2ccc(F)cc2)cc1,i,14µM,i,i,i,i
Cc1onc(-c2ccccc2)c1C(=O)Nc1ncc([N+](=O)[O-])s1,i,13µM,i,i,i,i
CCC(CC)NC(=O)COC(=O)c1cc(S(=O)(=O)N(CC)CC)ccc1N1CCCCC1,nt,nt,nt,nt,i,nt
CN(C)CCCNc1cc(N2CCN(C3CCCCC3)CC2)c2noc3c2c1C(=O)c1ccccc1-3,4.5µM,i,i,?,i,i
COc1cc(NS(=O)(=O)c2ccc(C)cc2)cc2sc(NC(=O)c3ccccc3)nc12,nt,nt,nt,nt,i,nt
SMILES,Vif-A3F inh,PINK1 modulator,mIDH1 inhibitor,Vif-APOBEC3G blk,LDHA block,PTHR1 agonist
COc1ccc(-n2c(SC3CCOC3=O)nc3ccccc3c2=O)cc1OC (stereo not drawn),i,10µM,i,i,i,i
Cn1cnc2c1c(=O)n(CC(=O)N(Cc1ccc(F)cc1)C1CC1)c(=O)n2C,nt,nt,nt,nt,i,nt
COc1cccc(NC(=O)Cc2c(C)c3ccc(OC)cc3oc2=O)c1,nt,nt,nt,nt,i,nt
COC(=O)c1ccc(COc2ccccc2Br)cc1,nt,nt,nt,nt,i,nt
Cc1sc2nc(CSc3nnnn3-c3ccc(Cl)cc3)[nH]c(=O)c2c1C,32µM,?,i,i,i,i
CCN(Cc1ccccc1)C(=S)Nc1ccccc1C,nt,nt,nt,nt,i,nt
